Results: the supplement of paper PMC3334620
Over roughly 33,000 sequences, “E-score (-0.5 to 0.5)” has its median near -0.035; the highest 2% begin near 0.35. The full list was thinned out, with the highest values kept by preference.

What follows are sequences tested against T1, Pdr3 (UniProt P33200) (assay: PBM E-score (8-mer binding enrichment) (E-score (-0.5 to 0.5)); higher = stronger / more preferred TF binding). Conditions: protein concentration: 200 nM; construct: GST-full length.
T1 sequence: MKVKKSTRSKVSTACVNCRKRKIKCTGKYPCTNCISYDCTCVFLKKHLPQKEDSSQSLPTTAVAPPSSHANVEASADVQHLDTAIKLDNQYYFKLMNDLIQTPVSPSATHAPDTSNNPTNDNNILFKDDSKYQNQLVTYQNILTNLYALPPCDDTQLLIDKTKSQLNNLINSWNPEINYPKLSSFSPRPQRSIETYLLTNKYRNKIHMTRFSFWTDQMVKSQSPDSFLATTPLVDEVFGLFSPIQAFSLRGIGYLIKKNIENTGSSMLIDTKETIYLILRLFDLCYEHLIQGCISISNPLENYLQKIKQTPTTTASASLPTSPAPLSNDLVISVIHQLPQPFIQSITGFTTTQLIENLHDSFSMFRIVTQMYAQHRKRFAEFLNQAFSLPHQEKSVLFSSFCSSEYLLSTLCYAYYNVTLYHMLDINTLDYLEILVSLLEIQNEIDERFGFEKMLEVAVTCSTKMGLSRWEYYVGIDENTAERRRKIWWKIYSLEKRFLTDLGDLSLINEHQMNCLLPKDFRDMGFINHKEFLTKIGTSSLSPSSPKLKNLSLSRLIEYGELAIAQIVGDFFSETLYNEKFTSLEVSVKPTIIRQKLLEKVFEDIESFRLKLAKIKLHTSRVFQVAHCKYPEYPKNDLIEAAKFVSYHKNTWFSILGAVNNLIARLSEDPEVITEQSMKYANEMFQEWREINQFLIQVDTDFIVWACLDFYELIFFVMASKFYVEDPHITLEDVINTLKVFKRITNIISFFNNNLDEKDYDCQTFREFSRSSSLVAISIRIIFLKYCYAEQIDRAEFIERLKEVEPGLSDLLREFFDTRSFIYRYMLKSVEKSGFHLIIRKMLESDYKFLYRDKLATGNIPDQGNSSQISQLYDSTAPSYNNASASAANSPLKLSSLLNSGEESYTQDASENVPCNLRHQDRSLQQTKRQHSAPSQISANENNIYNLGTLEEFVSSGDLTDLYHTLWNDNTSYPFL
How it was run: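 Using PURExpress in vitro transcription/translation, GST-tagged yeast transcription factors were made in full-length or DNA-binding-domain form. These were applied at about 100-200 nM to double-stranded universal all-10-mer Agilent arrays, and bound protein was detected with fluorescent anti-GST. Scans were normalised with masliner before the Universal PBM Analysis Suite assigned E-scores to ungapped eight-base words pooled with their reverse complements.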

| Sequence | PBM E-score |
| --- | --- |
| CCATTCCC | 0.101 |
| CCGACGAA | 0.193 |
| GACAAGTA | 0.00093 |
| ATCGCGGG | 0.186 |
| ATCGCGGC | 0.213 |
| AGCTAGTC | -0.0629 |
| CGACCGAA | 0.0221 |
| CCGAAAGC | 0.136 |
| GTCTCCAC | -0.208 |
| AGCCGGGG | 0.152 |
| AAGCGATC | 0.0113 |
| GGGAATTA | 0.118 |
| ACCGGGCG | 0.0259 |
| CGCCGGAA | 0.45 |
| CCGGCCGG | 0.472 |
| GACCGGCA | 0.0622 |
| AAACCCGG | 0.401 |
| ATGGACAC | 0.0372 |
| AACTGATA | 0.0335 |
| AAAAATGG | 0.0817 |
| AACTCGCT | 0.0814 |
| CCCGGCGC | 0.26 |
| CTAGGAAC | -0.0409 |
| ACGTCCCG | 0.279 |
| AAGCAAAG | -0.213 |

| Sequence | PBM E-score |
| --- | --- |
| AGCACAAA | 0.12 |
| AAGCCGGC | 0.366 |
| CCGAGCAC | 0.122 |
| GGTTCCCA | -0.0344 |
| ATTTCCCC | 0.0635 |
| AATCCGGT | 0.294 |
| AAATCCGC | 0.196 |
| GGCAGCCA | 0.0184 |
| AATCCAGA | 0.127 |
| ACGGGAAC | 0.33 |
| ACCGTTCC | 0.364 |
| CAGCGGCG | 0.154 |
| ATGGCACG | 0.117 |
| AGATTCCG | 0.453 |
| GCCGGAAA | 0.42 |
| AGCTGTTG | -0.0549 |
| CTCGGAAC | 0.474 |
| CAATTCTC | -0.138 |
| CACCGCTC | 0.0532 |
| GTCCCGGA | 0.394 |
| TCGGATCA | 0.303 |
| TCCACGGA | 0.477 |
| CTTCGCGC | 0.274 |
| CGCCGGCG | 0.452 |
| AAGGAAGC | -0.0529 |

| Sequence | PBM E-score |
| --- | --- |
| ATCCCAGG | 0.113 |
| ATCAGCGA | -0.0101 |
| CCGGAGTC | 0.384 |
| CGGAATAA | 0.422 |
| AATCGGAT | 0.317 |
| CCTTGTGA | -0.0319 |
| ATCCGAAG | 0.22 |
| TACCTAGA | -0.195 |
| GTGGAATA | 0.122 |
| CACAGAAG | -0.109 |
| AGTAAAAT | -0.11 |
| GTATGGAC | 0.0423 |
| ACCTTTAA | -0.0915 |
| AGCCGGCG | 0.372 |
| GCCGGAGC | 0.236 |
| CGCGCGCA | 0.347 |
| AACTCCTG | -0.193 |
| GGGAACCA | -0.0124 |
| AGTGATCA | -0.0706 |
| GTGGATAA | 0.0146 |
| AGTTGCAC | -0.136 |
| AGCCGTTG | 0.00388 |
| GCCCAGGC | -0.138 |
| ACACTTCC | 0.184 |
| AGATTCCC | 0.198 |

| Sequence | PBM E-score |
| --- | --- |
| AACGGAAA | 0.464 |
| AAGCGGAT | 0.309 |
| AGTCCGAG | 0.281 |
| CGCCCGGC | 0.293 |
| CCGGGTTC | 0.411 |
| AGGAATGA | -0.0139 |
| AACTGGCA | -0.0302 |
| GGGCGTCA | 0.0172 |
| GCTGGCAA | 0.0154 |
| CTAGAACA | 0.0618 |
| AATGAGGA | -0.177 |
| AACTGTAC | -0.229 |
| CACCGCGC | 0.166 |
| CTCCGCGA | 0.258 |
| ACGCGGAT | 0.244 |
| ACGAATGC | -0.158 |
| CGGTCCGA | 0.378 |
| AGCGGATA | 0.3 |
| ATGTTCAG | -0.207 |
| GGATCGGA | 0.359 |
| GGTCCGCA | 0.28 |
| CGGAAAAG | 0.415 |
| CTCGTAGC | -0.167 |
| ATTCCGTA | 0.417 |
| TACACGGA | 0.3 |

| Sequence | PBM E-score |
| --- | --- |
| GGGGGAAC | -0.165 |
| ACCGGCTC | 0.122 |
| CGTCCGTA | 0.176 |
| GATGAAAC | 0.0428 |
| CGGGAAAA | 0.221 |
| AGATCCCC | 0.015 |
| CACTAGCG | -0.0368 |
| ACGATCAG | -0.108 |
| GGTTCTTA | -0.0791 |
| AGGTGTGA | -0.138 |
| AATGGTAG | -0.0896 |
| CGGATCCC | 0.374 |
| AGTGGTTG | -0.00222 |
| CGGAAAGA | 0.428 |
| CCCGGCAC | 0.154 |
| ACACTCCG | 0.204 |
| ACGGGATC | 0.275 |
| CGGAATAC | 0.427 |
| CATCCGGC | 0.295 |
| CACCGCGG | 0.452 |
| GCAGGATA | -0.0657 |
| CGGGCGGA | 0.383 |
| CTTCGGAC | 0.283 |
| ATAGAAAG | -0.0611 |
| ACAGAAGT | -0.285 |

| Sequence | PBM E-score |
| --- | --- |
| CCAACGGG | 0.213 |
| AGGAAAGC | -0.105 |
| CCGCCGCA | 0.202 |
| CGTCGACC | 0.0668 |
| TAGGAACA | -0.0452 |
| TCCCGGAA | 0.463 |
| AAATTCCG | 0.418 |
| ATCTCCGC | 0.292 |
| ATTTGACC | -0.0303 |
| CCGGCTTC | 0.322 |
| CACGCGGG | 0.0841 |
| ACCATGGA | -0.151 |
| GCCGGGCC | 0.12 |
| CTCGGATA | 0.273 |
| AATACCCC | 0.188 |
| AACGGGAG | 0.179 |
| GGGAATGA | 0.219 |
| GTTCGGCA | 0.054 |
| CGGCAGCC | 0.358 |
| AAGGAAAT | 0.00091 |
| CATCCGCG | 0.359 |
| AGCGGATC | 0.374 |
| CCGGACTC | 0.363 |
| CGCGGAAG | 0.454 |
| AGCTTCCA | 0.0336 |

| Sequence | PBM E-score |
| --- | --- |
| CAACCGCC | 0.0754 |
| CCGGGATA | 0.388 |
| GCTGTACC | -0.00444 |
| ATCCGCAG | 0.316 |
| GAGCCGCA | 0.044 |
| GTGGAACA | 0.0611 |
| CAACTTTA | -0.0602 |
| ATTGTTCG | 0.194 |
| CCTACTCC | -0.0705 |
| ATCCCCGA | 0.303 |
| GCGACGGA | 0.374 |
| GATAGTGC | -0.0798 |
| TGGAACAA | -0.0164 |
| TCGCCACA | -0.00326 |
| TAGGGGAA | -0.157 |
| CTCACGGA | 0.325 |
| CCCACTCA | -0.108 |
| CAGGTGCA | 0.0121 |
| ACGATCCC | 0.183 |
| GCTCGAAA | 0.0413 |
| CATCCCGA | 0.352 |
| AGCGACGG | 0.258 |
| ACGCAAGT | -0.255 |
| ACAGTTCT | 0.082 |
| TGGGAAAA | -0.104 |

| Sequence | PBM E-score |
| --- | --- |
| CCCTTCCG | 0.392 |
| CGGCGTAA | -0.0269 |
| CGGCGAAG | 0.154 |
| AATTTAAT | 0.128 |
| AGGAAAAG | 0.0387 |
| GATCCAAA | 0.064 |
| AATTCCGT | 0.449 |
| ACGACGGA | 0.328 |
| AGTCCGGG | 0.301 |
| GTGAAAGA | -0.0383 |
| GGCACGGA | 0.314 |
| CTCTCGAA | -0.197 |
| GCAGTCGC | -0.0644 |
| ATCTTAGC | -0.2 |
| CCCCGGCG | 0.162 |
| AGATCCGC | 0.351 |
| CGCTATCA | 0.0421 |
| CCCGGAGC | 0.39 |
| ATCTGGGG | -0.109 |
| CCCCGGGC | 0.33 |
| CATTTGTA | -0.0519 |
| AGCCGCGG | 0.485 |
| AGAAGGGA | -0.323 |
| CCGGGTCG | 0.378 |
| TCCCCGGA | 0.411 |

| Sequence | PBM E-score |
| --- | --- |
| GAATCGGA | 0.36 |
| AGCAAAAG | -0.336 |
| TCAACACA | -0.0355 |
| CATAAAGG | -0.0331 |
| ACGGCACA | -0.0224 |
| GAGGATCC | 0.235 |
| GGAAGACC | 0.202 |
| ACGTCTCG | -0.0164 |
| AGCGGTAC | -0.0325 |
| ATGACGGA | 0.362 |
| CACCGGAA | 0.46 |
| GTGCCGGA | 0.369 |
| ATGCTCAC | -0.048 |
| AAACGCGG | 0.245 |
| CGAGTCGC | -0.0735 |
| CGGATACC | 0.31 |
| ACATTCCC | 0.154 |
| AGGAAAAA | -0.157 |
| ACACCTCT | -0.0108 |
